Values joined by “and” are separate entries in the source; they are usually repeats but may differ in a detail not shown here. Equal entries are not always repeated. Results filed as inconclusive are left out. Values without a mark were called inactive. Active and inactive are the calls of the source. Calls follow the shape of the dose curve; as a rule, active = well fitted inhibition curve with a large enough effect; inconclusive = small, poorly fitted or top-dose-only effect; inactive = flat fitted curve, though single readings scatter.

The values below come from PubChem BioAssay (NCATS).

In assay [1] the test system is CRL-7250. The experiment in a line: Cytotoxic Profiling of Annotated Libraries Using Quantitative High-Throughput Screening (AID 1296008). As to max response: % is scaled to controls: 0 for no effect and ±100 for the full control effect. Conditions: Five cell lines viability, CellTiter-Glo ATP luminescence, 48-72 h; max response: stronger effect = lower value. A digest of the protocol: (§1)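 Compounds were pin-transferred onto cells and incubated 48 or 72 hr at 37 degree Celsius, 95% humidity. CellTiter-Glo was added, plates sat 10 min at room temperature, then ATP-coupled luminescence was imaged as the viability read-out.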
Background: In ATP-based viability assays light output follows the ATP content of the culture.

In a further assay the test system is HEK293. The assay is described as above. As to conditions: Five cell lines viability, CellTiter-Glo ATP luminescence, 48-72 h; max response: stronger effect = lower value. The gist of the method: as §1
Assay [2] relates to HaCat. The description is as above. As to conditions: Five cell lines viability, CellTiter-Glo ATP luminescence, 48-72 h; max response: stronger effect = lower value. The gist of the method: as §1
The subject of assay [3] is NIH3T3. The assay is described as above. Conditions: Five cell lines viability, CellTiter-Glo ATP luminescence, 48-72 h; max response: stronger effect = lower value. The gist of the method:
as §1

The subject of assay [4] is CRL-7250. Description: qHTS assay to identify novel small-molecules to repurpose for Merkel cell carcinoma treatment (AID 1296009). As to conditions: MCC and control cell lines, CellTiter-Glo viability, 72 h; at 44.8 µM (top of the series) unless noted. The gist of the method:
(§2)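 Cells exposed to NPC (8-point) and MIPE (11-point) compound dilutions for 72 hr at 37 degree celsius; viability read by CellTiter-Glo luminescence, normalized to no-cell and DMSO in-plate controls.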
On the technique in general: qHTS replaces the single test concentration by a dilution series.

The test system of assay [5] is HACAT. The assay is described as above. Conditions: MCC and control cell lines, CellTiter-Glo viability, 72 h; at 44.8 µM (top of the series) unless noted. A digest of the protocol: as §2
Another assay concerns MCC-13. The assay is described as above. As to conditions: MCC and control cell lines, CellTiter-Glo viability, 72 h; series mostly up to 46 µM. A digest of the protocol: as §2
For the next assay, the system named is MCC-26. The assay is described as above. Conditions: MCC and control cell lines, CellTiter-Glo viability, 72 h; series mostly up to 46 µM. A digest of the protocol:
as §2

For a further assay, the system named is MKL-1. Described as above. As to conditions: MCC and control cell lines, CellTiter-Glo viability, 72 h; series mostly up to 46 µM. The gist of the method: as §2
The next assay has as its system MKL-2. Described as above. As to conditions: MCC and control cell lines, CellTiter-Glo viability, 72 h; series mostly up to 46 µM. A digest of the protocol:
as §2

For assay [6], the system named is NIH3T3. The assay is described as above. As to conditions: MCC and control cell lines, CellTiter-Glo viability, 72 h; at 44.8 µM (top of the series) unless noted. The gist of the method: as §2
A further assay has as its system UISO. Described as above. Conditions: MCC and control cell lines, CellTiter-Glo viability, 72 h; series mostly up to 46 µM. The gist of the method:
as §2

The subject of a further assay is WaGa. Described as above. As to conditions: MCC and control cell lines, CellTiter-Glo viability, 72 h; series mostly up to 46 µM. A digest of the protocol:
as §2

The test system of the next assay is SC27B. Description: qHTS profiling for inhibitors of Plasmodium falciparum proliferation (AID 504749). As to conditions: P. falciparum in erythrocytes, SYBR Green DNA, 72 h; series mostly up to 28.7 µM. A digest of the protocol: (§3)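 P. falciparum-infected erythrocytes (0.3% parasitemia, 2.5% hematocrit final) were exposed to compounds for 72 h at 37 C in 5% CO2, then lysed with SYBR Green buffer overnight at room temperature; parasite DNA fluorescence was normalized to artemisinin and DMSO controls.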

In a further assay the test system is TAB109. The description is as above. Conditions: P. falciparum in erythrocytes, SYBR Green DNA, 72 h; series mostly up to 28.7 µM. A digest of the protocol: as §3
For another assay, the system named is TAB113. The assay is described as above. As to conditions: P. falciparum in erythrocytes, SYBR Green DNA, 72 h; series mostly up to 28.7 µM. A digest of the protocol:
as §3

The subject of the next assay is TAB165. Described as above. As to conditions: P. falciparum in erythrocytes, SYBR Green DNA, 72 h; series mostly up to 28.7 µM. The gist of the method:
as §3

Another assay relates to W2. The description is as above. As to conditions: P. falciparum in erythrocytes, SYBR Green DNA, 72 h; series mostly up to 28.7 µM. A digest of the protocol:
as §3

Another assay has as its system KB-3-1. Description: Cytotoxic Profiling of Annotated Libraries Using Quantitative High-Throughput Screening (AID 1296008). As to max response: % is scaled to controls: 0 for no effect and ±100 for the full control effect. As to conditions: Five cell lines viability, CellTiter-Glo ATP luminescence, 48-72 h; max response: stronger effect = lower value. A digest of the protocol:
as §1

The next assay deals with HEK293T. Description: qHTS assay to identify novel small-molecules to repurpose for Merkel cell carcinoma treatment (AID 1296009). As to conditions: MCC and control cell lines, CellTiter-Glo viability, 72 h; at 44.8 µM (top of the series). A digest of the protocol: as §2
Also: nearly all actives have a fitted effect of over 60% in size.
Potency is read from the fitted curve at half-maximal effect.

Turning to `O=c1[nH]c2cc(Cl)ccc2n1C1CCNCC1`, the call in the assay on CRL-7250 [1], in the assay on HaCat [2], in the assay with NIH3T3 [3], in the assay with CRL-7250 [4], in the assay on HACAT [5] and in the assay on NIH3T3 [6] was inactive. Moreover, in the assay with HEK293, the max response was -8.77%. Besides, the Potency entry in the assay with MCC-13, in the assay with MCC-26, with MKL-1, in the assay with MKL-2, in the assay on UISO and in the assay with WaGa was “inactive” each time.

For `CCS(=O)(=O)C(C)(C)S(=O)(=O)CC`, the Potency result in the assay on SC27B, in the assay on TAB109, with TAB113, in the assay with TAB165, with W2 and in the assay on MCC-13 was “inactive” throughout. Further, the Potency result in the assay with MCC-26, in the assay on MKL-1, in the assay on MKL-2, with UISO and in the assay with WaGa was “inactive” throughout. Moreover, the max response was -10.9% in the assay on CRL-7250 [1], 1.49% with HEK293, 3.51% in the assay on KB-3-1 and -2.98% with NIH3T3 [3].

As for `COP(=O)(OC)OC=C(Cl)Cl`, the Potency result in the assay with SC27B, in the assay on TAB109, with TAB113, in the assay with TAB165, in the assay with MCC-13 and with MCC-26 was “inactive” each time. In addition, the Potency result in the assay on MKL-1, with MKL-2, in the assay with UISO and in the assay on WaGa was “inactive” in each case. For the same compound, the Potency in the assay with W2 is 10.7 µM (active). Further, the result with CRL-7250 [1], with NIH3T3 [3], with CRL-7250 [4] and in the assay on NIH3T3 [6] was inactive. Moreover, the max response in the assay on HEK293 is -1.59%; in the assay on HaCat [2], -7.81%.

As for `CC(CC(C(N)=O)(c1ccccc1)c1ccccc1)N(C)C` (configuration not stated), the max response in the assay on CRL-7250 [1] is -1.58%; with HaCat [2], -10.9%. Further, the compound was called inactive in the assay on HEK293, in the assay with NIH3T3 [3], in the assay with HEK293T and in the assay with NIH3T3 [6]. Besides, the Potency result with MCC-13, in the assay on MCC-26, in the assay on MKL-1, in the assay with MKL-2, in the assay with UISO and with WaGa was “inactive” each time.

Take `CC[n+]1c(-c2ccccc2)c2cc(N)ccc2c2ccc(N)cc21`: the Potency in the assay with SC27B is 126 nM (active) and 355 nM (active); in the assay with TAB109, 70.8 nM (active) and 158 nM (active); in the assay on TAB113, 100 nM (active) and 316 nM (active); with TAB165, 17.8 nM (active) and 224 nM (active); with W2 it was 21.3 nM (active) and 37.9 nM (active); in the assay with CRL-7250 [1] it was 6.68 µM (active). Besides, the Potency with HEK293 was 596 nM (active); in the assay with KB-3-1, 8.2 µM (active) and 23.1 µM (active); in the assay with MKL-1, 668 nM (active); with MKL-2, 944 nM (active); in the assay on UISO it was 7.5 µM (active); in the assay with WaGa, 750 nM (active).

Regarding `O=C(NC(=O)c1c(F)cccc1F)Nc1cc(Cl)c(OC(F)(F)C(F)C(F)(F)F)cc1Cl` (configuration not stated), the Potency in the assay on TAB113 was 11.2 µM (active). In addition, the compound was called inactive with CRL-7250 [1], with HaCat [2], in the assay with CRL-7250 [4] and with HACAT [5]. The max response is 8.21% with KB-3-1 and -16.1% in the assay with NIH3T3 [3]. Further, the Potency entry in the assay with MCC-13, with MCC-26, in the assay with MKL-1, with UISO and with WaGa was “inactive” each time.

With `CN1C2CCC(C)(C)C1CC(OC(=O)C(O)(c1cccs1)c1cccs1)C2` (configuration not stated), the max response in the assay with CRL-7250 [1] was -6.95%; in the assay on HEK293, -10.3%; with NIH3T3 [3], -4.3%. Further, the compound was called inactive in the assay with HaCat [2] and in the assay with HACAT [5]. Besides, the Potency result in the assay with MCC-13, in the assay on MCC-26, in the assay on MKL-1, with MKL-2, with UISO and in the assay on WaGa was “inactive” throughout.

As for `Cc1ccc([N+](=O)[O-])[c]2c1[O][Hg]2`, the Potency in the assay on CRL-7250 [1] is 1.5 µM (active); in the assay with HEK293, 1060 nM (active); in the assay with HaCat [2] it was 6.68 µM (active); in the assay on NIH3T3 [3], 4.22 µM (active); with MCC-13 it was 2.11 µM (active); in the assay on MCC-26 it was 1.88 µM (active). Besides, the Potency in the assay on MKL-1 was 133 nM (active); in the assay on MKL-2 it was 42.2 nM (active); with UISO, 0.335 µM (active); in the assay with WaGa, 335 nM (active).
